D2 antag: D2 dopamine receptor (human) antagonism | inhibition, % at 10 µM | HEK293 TREx D2 cells, calcium flux, dopamine EC80 | 340,000 tested, 2% active | AID 485344; in the data active = inhibition above about 30%; inactive = below that, where a call was filed
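Cells plated overnight at 30 C with tetracycline; no-wash calcium dye, 30–90 min RT; 10 s baseline; compound pinned; 180 s read; EC80 dopamine added; another 180 s read.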
D2 ag-1: D2 dopamine receptor (human) agonism. activation, % at 2 µM. HEK293 T-REx D2 cells, calcium flux agonist mode. 340,000 tested, 0.53% active;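 active = activation over 3 SD above normal in the single-dose calcium agonist read, cut at about 30% in these data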
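Tetracycline-induced HEK293 T-REx cells with force-coupled D2 receptor, plated overnight at 30 C, loaded with no-wash calcium dye. After a 10 s baseline, compound was pin-added and calcium flux read kinetically for 180 s; calcium rises flagged agonists.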
D2 ag-2: activates the human D2 dopamine receptor; 360,000 tested, 0.084% active; P14416; DiscoveRx PathHunter D2 beta-arrestin, luminescence, 90 min; 100% = 57 uM dopamine signal; activation, % (no concentration beside the values); in the data active = activation above about 40%; inconclusive = between about 15% and that limit
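DiscoveRx PathHunter D2 beta-arrestin cells (2,100/well) attached overnight, then compound-stimulated 90 min at 37 C in HBSS/10 mM HEPES/0.1% Tween-20 buffer; beta-galactosidase complementation read by luminescence after 1 h at ambient temperature. Dopamine 57 uM final (EC100) as control.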
D2 PAM-1: human D2 receptor positive allosteric modulation; P14416; DiscoveRx D2 beta-arrestin cells, luminescence, 90 min; 100% = 57 uM dopamine signal; 360,000 tested, 0.23% active; potentiation, % (no concentration beside the values); in the data active = potentiation above about 50%; inconclusive = mostly about 30% to 49%
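PathHunter D2 cells, attached overnight at 37 deg C, received compound in DMSO plus dopamine at EC20 (50 nM final) for 90 min at 37 deg C. Beta-arrestin recruitment was read as luminescence after 1 h with detection reagent at ambient temperature.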
D2 PAM-2: positively modulates the human D2 dopamine receptor allosterically; HEK293 T-REx D2, calcium flux, EC20 dopamine potentiation; potentiation, % at 10 µM; 340,000 tested, 0.34% active;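 active = potentiation over 3 SD above the plate norm, cut at about 30% in these data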
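Cells plated with tetracycline inducer and held overnight at 30 C; calcium dye loaded 30–90 min at room temperature; baseline taken, compound added and read 180 s; EC20 dopamine then added and read 180 s.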
D3 arrestin ag: D3 receptor agonism confirmed, beta-arrestin readout; shares compounds with D2 ag-1; DiscoveRx D3 beta-arrestin cells, luminescence, 90 min; Potency, µM (highest dose often 76.9 µM), usual class: activators; 2,300 tested, 4% active; also: nearly all actives have a fitted effect of over 70% in size
Target sequence (P35462 whole entry, looked up): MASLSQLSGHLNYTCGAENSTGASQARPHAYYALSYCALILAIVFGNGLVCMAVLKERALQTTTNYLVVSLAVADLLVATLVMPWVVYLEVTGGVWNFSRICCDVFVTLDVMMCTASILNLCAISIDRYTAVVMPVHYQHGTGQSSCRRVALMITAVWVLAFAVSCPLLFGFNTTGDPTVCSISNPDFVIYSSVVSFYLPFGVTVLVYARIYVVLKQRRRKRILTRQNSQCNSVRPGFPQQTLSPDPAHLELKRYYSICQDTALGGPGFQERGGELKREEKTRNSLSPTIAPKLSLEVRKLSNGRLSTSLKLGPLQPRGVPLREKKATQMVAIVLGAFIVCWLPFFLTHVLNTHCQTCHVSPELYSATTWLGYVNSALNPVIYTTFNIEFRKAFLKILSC
D2 ag-3: D2 receptor agonism, beta-arrestin counterscreen; shares compounds with D2 ag-1; DiscoveRx PathHunter D2 beta-arrestin, luminescence, 90 min; response scale: percent relative to full dopamine signal; Potency, µM (doses to about 76.9 µM), hits mostly activators; 2,300 tested, 5.9% active; also: nearly all actives have a fitted effect of over 70% in size
Numbers stand for hits; 0 = inactive; ? = inconclusive; - = not tested or not shown; ! = not confirmed by another sample. An excerpt weighted towards active compounds, which were near 2.4% of everything screened. Unless noted, calls follow the shape of the dose curve; as a rule, active = well fitted activation curve with a large enough effect; inconclusive = small, poorly fitted or top-dose-only effect; inactive = flat fitted curve, though single readings scatter.

SMILES | D2 antag | D2 ag-1 | D2 ag-2 | D2 PAM-1 | D2 PAM-2 | D3 arrestin ag | D2 ag-3
COc1cc(C(=O)OCc2ccc(C)cc2)cc(NC(=O)c2cccs2)c1OC | 38 | 0 | 0 | 0 | 0 | 0 | 0
CC(C)c1ccccc1-n1cc[nH]c1=S | 0 | 0 | 0 | 0 | 0 | - | -
Cc1ccc(/C=C/C(=O)Nc2ccc(Cl)cc2Cl)cc1 | - | 0 | - | - | 0 | - | -
Cc1nc2ccc(NC(=O)COc3ccccc3)cc2s1 | 0 | 0 | 0 | 0 | 0 | - | -
Cc1nc(SCc2cccc(F)c2)[nH]c(=O)c1C#N | - | - | 0 | 0 | - | 0 | 0
O=C(NCCCn1ccnc1)C(=O)NCC(c1ccco1)N1CCN(c2ccccc2)CC1 (stereo not given) | 0 | 63 | 54 | 0 | 0 | 0 | ?
CSc1ccc(NC(=O)NCCCN2CCN(c3ccccc3F)CC2)cc1 | 100 | 69 | ? | 0 | 0 | ? | ?
CCN1CCN(C(=O)c2ccc(Sc3ccccc3Cl)c([N+](=O)[O-])c2)CC1 | 0 | 0 | 0 | 0 | 0 | - | -
Cc1ccc(C(=O)COC(=O)CCS(=O)(=O)c2ccccc2)cc1[N+](=O)[O-] | - | - | 0 | 0 | - | 0 | 0
COc1ccc(OC)c(NC(=O)CC2C(=O)NCCN2C(=O)C(F)(F)F)c1 (stereo not given) | - | 0 | - | - | 0 | - | -
CC(=O)N1CCN(S(=O)(=O)c2cccc(C(=O)OCC(=O)N(CCC#N)c3ccc(F)cc3)c2)CC1 | 0 | 0 | 0 | 0 | 0 | 0 | 0
N#Cc1ccc(S(=O)(=O)N2CCC(C(=O)N3CCN(Cc4ccc5c(c4)OCO5)CC3)CC2)cc1 | 43 | 35 | ? | 0 | 0 | 0 | ?
O=S(=O)(NCC(c1cccnc1)N1CCN(Cc2ccccc2)CC1)c1ccccc1 (stereo not given) | 0 | 61 | 0 | 0 | 0 | 0 | 0
CCOc1ccc(NC(=O)Cn2c(C)cc3ccccc3c2=O)cc1 | - | 0 | - | - | 0 | - | -
CCc1ccccc1NC(=O)CN1CCN(C(=O)CN2C(=O)NC3(CCCCC3C)C2=O)CC1 (stereo not given) | 0 | 0 | 0 | 0 | 0 | - | -
O=C(NC(Nc1nc2ccc([N+](=O)[O-])cc2s1)(C(F)(F)F)C(F)(F)F)c1cccnc1 | 0 | 0 | 0 | 0 | 0 | 0 | 0
Cc1ccc(NC(=O)COc2ccccc2)c(NC(=O)c2ccccc2C)c1 | - | - | 0 | 0 | - | - | -
CC(=O)N1C(O)CC(C)N1c1ccccc1 (stereo not given) | 0 | 0 | 0 | 0 | 0 | 0 | 0
CNC(C)C(=O)NC(C(=O)N1CCCC1C(=O)NNc1ccccc1)C(C)C (stereo not given) | 0 | 0 | 0 | 0 | 0 | 0 | 0
Cc1cc(=O)[nH]c(N2CCN(Cc3ccccc3)CC2)n1 | 0 | 40 | 0 | 0 | 0 | 0 | 0
CC1=C(C(N)=O)C(c2ccc(C)cc2)n2nc(SCc3ccccc3)nc2N1 (stereo not given) | - | 0 | - | - | 0 | - | -
NS(=O)(=O)c1ccc(CCNC(=O)c2ccc3nc(Cc4ccccc4)oc3c2)cc1 | - | 0 | - | - | 0 | - | -
COc1ccccc1-c1cc(C(=O)NCc2ccc(Cl)cc2)no1 | - | - | 0 | 0 | - | - | -
Cc1cc(-c2nnc(SCC(=O)N3C(C)CCCC3C)o2)no1 (stereo not given) | 0 | 0 | 0 | 0 | 0 | - | -
Cc1cc(C)c(S(=O)(=O)NC2CC(C)(C)NC(C)(C)C2)cc1C | 0 | 30.0 | 0 | 0 | 0 | 0 | 0
SMILES | D2 antag | D2 ag-1 | D2 ag-2 | D2 PAM-1 | D2 PAM-2 | D3 arrestin ag | D2 ag-3
Fc1ccccc1CN1CCN(c2ncccn2)CC1 | 84.1 | 84.5 | 98.1 | ? | 0 | ? | 7.94µM
CC(C)N1CCc2c(sc(NC(=O)c3ccc(S(=O)(=O)N(C)C4CCCCC4)cc3)c2C(N)=O)C1 | - | 0 | - | - | 0 | - | -
OCC1(Cc2cccc(C(F)(F)F)c2)CCN(Cc2cc3ccccc3o2)CC1 | 0 | 49 | 51 | 0 | 0 | ? | 40µM
O=C(COC(=O)CCc1c[nH]c2ccccc12)NCc1ccc2c(c1)OCO2 | 0 | 73.6 | 0 | 0 | 0 | 0 | 0
COc1ccc(NC(=O)N2CCCC(c3ccccc3)C2)cc1 (stereo not given) | - | - | 0 | 0 | - | 0 | 0
CCNC(=S)Nc1cc2oc3ccccc3c2cc1OC | 0 | 0 | 0 | 0 | 0 | - | -
O=C(NCc1ccncc1)c1cccc(S(=O)(=O)Nc2ccc(F)cc2)c1 | 0 | 0 | 0 | 0 | 0 | 0 | 0
NC(=O)c1ccc(NC(=O)CN2CCN(c3ccc(Cl)cc3)CC2)cc1 | - | - | 0 | 0 | 0 | - | -
Cc1ccc(N2CCN(C(=O)c3c(C)oc4ncnc(N5CCCCC5)c34)CC2)c(C)c1 | - | 0 | - | - | - | - | -
O=C(Nc1cccnc1N1CCOCC1)c1cc2ccccc2oc1=O | 0 | 0 | 0 | 0 | 0 | - | -
CC(C)c1ccc(NC(=O)c2cc(S(=O)(=O)NC3CCCCC3)ccc2F)cc1 | - | - | - | - | 0 | - | -
CCOC(=O)C1CCCN(C2CCN(Cc3nc(Cc4ccccc4)no3)CC2)C1 (stereo not given) | 34 | 0 | 0 | 0 | 0 | 0 | 0
CCOc1ccc(N(C)S(=O)(=O)c2ccc3c(c2)CCCN3C(C)=O)cc1 | - | 0 | - | - | 0 | - | -
Cn1c(Oc2ccccc2)nc2c1c(=O)n(Cc1ccc(Cl)cc1Cl)c(=O)n2C | - | 0 | - | - | - | - | -
O=C(c1ccco1)N1CCN(CCCCOc2cccc3ccccc23)CC1 | 83.6 | 75.5 | ? | 0 | 0 | ? | ?
OC1(Cc2cc(-c3ccccc3)no2)CCN(CCCc2ccccc2)CC1 | 73.1 | 46.1 | 0 | 0 | 0 | ? | 0
Cc1ccc(C(=O)OCC(=O)Nc2cc(Cl)ccc2C#N)o1 | - | - | 0 | 0 | - | - | -
Cc1c2c(nc3c(C)cccc13)OC(C)C2 (stereo not given) | 0 | 0 | 0 | 0 | 0 | 0 | 0
O=C(NCCN1CCN(c2ccccc2)CC1)C1CCCN(S(=O)(=O)c2cnc[nH]2)C1 (stereo not given) | 75.7 | 74.4 | ? | 73.9 | 0 | ? | ?
COc1ccccc1CCNC(=O)Cc1ccc(NC(=O)N2CCSc3ncccc32)cc1 | - | 0 | - | - | 0 | - | -
Cn1c(=O)c(Oc2ccc(F)cc2)c(O)c2ccccc21 | 0 | 50.3 | 0 | 0 | 0 | 0 | 0
O=C(Nc1cccc2ccccc12)N1CC=C(c2ccccc2)CC1 | 0 | 34.0 | 0 | 0 | 0 | ? | 0
CCOC(=O)c1[nH]c2ccc(Br)cc2c1NC(=O)CCN1CCCC(C)(C)C1 | 0 | 60 | 0 | 0 | 0 | 0 | 0
O=C(O)CCCCCNS(=O)(=O)/C=C/c1ccccc1 | 0 | 0 | 0 | 0 | 0 | - | -
CC(=O)Nc1ccc(C(=O)OCCCOC(=O)c2ccc(NC(C)=O)cc2)cc1 | 0 | 76.4 | 0 | 0 | 0 | 0 | 0
Oc1ccc(CCNc2c3ccccc3nc3ccccc23)cc1O | 91 | 91 | 130 | 0 | 0 | 11µM | 5µM
Cc1ccccc1-c1ccc(/C=C2/SC(N3CCOCC3)=NC2=O)o1 | 83 | 73 | 49 | ? | 0 | 0 | ?

From PubChem
